# Target: T1, ETS1 (UniProt P14921)
# T1 sequence: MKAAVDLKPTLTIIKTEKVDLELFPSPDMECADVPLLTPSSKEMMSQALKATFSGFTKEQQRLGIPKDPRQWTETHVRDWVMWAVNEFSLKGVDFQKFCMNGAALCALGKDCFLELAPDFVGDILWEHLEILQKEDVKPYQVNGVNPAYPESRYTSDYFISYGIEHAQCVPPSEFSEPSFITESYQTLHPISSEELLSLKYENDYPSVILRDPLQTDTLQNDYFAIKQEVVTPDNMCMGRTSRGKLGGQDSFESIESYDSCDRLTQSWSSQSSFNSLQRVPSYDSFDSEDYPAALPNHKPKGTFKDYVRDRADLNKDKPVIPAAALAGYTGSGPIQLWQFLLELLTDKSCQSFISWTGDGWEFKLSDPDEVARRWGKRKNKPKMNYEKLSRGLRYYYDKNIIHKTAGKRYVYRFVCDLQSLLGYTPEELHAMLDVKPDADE
# Assay: ETS1 binding intensity (PBM fluorescence), ETS1 alone (arbitrary fluorescence units); higher = stronger binding
# Details: ETS1 concentration 1 nM; RUNX1 concentration 0 nM
# Method: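 Cooperative genomic-context PBM: 36-bp genomic probes with neighbouring ETS1 and RUNX1 sites, double-stranded on Agilent 4x180k arrays. Full-length recombinant human ETS1 (1 nM) was incubated alone or with RUNX1 (25 nM) and detected with anti-ETS1 antibody plus Alexa488 secondary. Value is the median fluorescence intensity over 4 replicate spots; the ETS1+RUNX1 data were normalised to the ETS1-only data using probes without RUNX1 sites. The 36-bp variable region sits on the array probe with constant linker/primer flanks that are not printed.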
row,Sequence,ETS1 binding intensity
1,TGAAACCCAGCAGGATGTGGGTTAACGGCAGGGGAG,2590
2,CTTTGCTGCAGGATGTTCTAACCACAAGCCCAGGAG,1070
3,AACAAAGAGAGAGGAAGTGGGTTGGGCGGGGGGGGT,1880
4,TCTTCAGGCGTCTTTCCGGTGGTGGTCGTTTTTGCT,1530
5,AACAACTGACCGGACAGAACACAGCCACAAAACACG,606
6,CCGACCTTAACGACATCCTGCGGCTCAGCGTGGAGG,489
7,TGAGGCTCAGAGGAAGTGACTGGCCCGCAGGGTCAC,1050
8,CTGGGCTCGCCAGGCGGAAGTGGTTGGAGACTGCGT,6330
9,TGATGCAGGAAGGGGTGGAGTCACCACAGGAGGTAG,827
10,GCCCCCGGCTGGGCAGGATGTGGTGGCAGCTGCAGG,4040
11,TATCAATAAGGAAGTACAATCACCAAACCACAAGCC,619
12,CACTTCCTATCGCTACATAACAAATTACCACAGACT,451
13,GTAGCTCCTCCCACTTCCCGTGGTTTTCGGTTGAAC,564
14,GCACCGTCTACCCGGAAGTTGTGGGCTGGGAGGGAT,5610
15,GAGGACGCGGAAGTCCTTCTTGCGGGGCGGAGCTAG,891
16,CAGTTCCAGGAAGCAGCCCCAAGCTTGTGGCCCTGA,526
17,GGGCTTCCGGCTGAACCCATGGCTGCGGGCTGTGCT,445
18,AACTAGAGCGTCATTTCCTGTGGGTACAAGTCCAGT,1640
19,GGACCGGAAGTAGGTTTCTACCCGACCGCATTTTAC,12100
20,GCTCCTGGCCCGCACTTCCGACCACACACTGGGGAC,557

row,Sequence,ETS1 binding intensity
1,TGGCTGTGTCCCGGAAGTGGTCATAAGCTGGGTCCC,8520
2,CACTTCCCGTGGGAGGATCTTGGGCTGCGGCTAGGG,421
3,ATTGTAAATTTCCTTTAAACGTCCCCACCGCGCTCC,463
4,TCAAGAAAACAGGAAACTCTCAAAACCAAGTTCTGA,1430
5,GACAATGAGCGCACAGGATGTGGTTTGGCGGCAGGG,6680
6,AGTCAAACAGGATGTGGCTGGGGAGGCGGTTGTCAC,3750
7,ACCCAGGAGGCGGAAGTTGTGGTGAGCCGAGATCGC,4020
8,GCTGAGGCCGGAAGAGGGTGGGGCCGCGGTGGCTAG,2170
9,CCCCCACATCCTGTTTGGTTTGTGGGACACCTCAAC,2100
10,AGGGCATTTCCTTTGGGGCTGGTGGTCACGGACAAC,471
11,GACCAATGTAAACAAGGATGTGGGTTCTCCGGCCAC,784
12,ACATTTCCTTTTGGTATTTAAAGTAACCACACAGAA,495
13,AAAAGGCACCAGGAAATGACAGCACCGCAGCACGCC,1290
14,CCACGTAAAGGCGGAAGCGGTTGAGTGGACGCCATC,3090
15,TCTGTGAAAAAGGATGTGCGGTTATGGAGGAGAACT,970
16,CCAGAGCAGGATGTTCTGCTGTGGCTAGATAAGCCC,907
17,GAAATGAGAGAACGGAAACCACAAGTCAAGGGGCTT,1460
18,TGGCATTCTCCTTCCTGTCTCCTAACCACAGCCCAC,741
19,TGGGTACTTCCTGTGACAAATCGAGTTGACCACATG,1190
20,CTGCACAAGGAAGCGCCTGTGTTGCTGTGGGCGGAG,472
